Source: the supplement of paper PMC9262897, “Low-cost anti-mycobacterial drug discovery using engineered E. coli” (Nature Communications, 2022)
Where a name gives a salt, the structure may show the parent alone. ± gives the standard deviation of the averaged measurements.

What was measured:
Test in all cases: growth (OD600 after 10 h); higher = more growth (less inhibition)
[1] = test system: E. coli TESEC Alr+ wild-type control; settings: compound 0.1 mM; raw OD600 reference: median of DMSO wells 0.241, cell-free background 0.041
Procedure: (§1)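 TESEC Mtb Alr E. coli, or the Alr+ wild-type control, in 384-well plates with Prestwick library compounds at 0.1 mM and 1% DMSO, across arabinose induction levels of 1E3 to 1E7 nM. Growth is read as OD600 after 10 h at 37 °C in triplicate biological replicates.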

E. coli TESEC Mtb Alr [2] = settings: compound 0.1 mM
Procedure: as §1

E. coli TESEC Mtb Asd = settings: compound 0.1 mM
Procedure: (§2)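 TESEC E. coli strains in which the native enzyme is deleted and replaced by arabinose-inducible Mtb Asd, DapB, CysH or TrpD, each grown in its selective medium. Strains were screened against the Prestwick library at 0.1 mM and 1% DMSO in 384-well format at low and high arabinose induction. Growth is read as OD600 after 10 h in triplicate.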

E. coli TESEC Mtb DapB = settings: compound 0.1 mM
Procedure: as §2

[3] = test system: E. coli TESEC Alr+ wild-type control; settings: compound 0.1 mM; raw OD600 reference: median of DMSO wells 0.49, cell-free background 0.052
Procedure: (§3)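 TESEC Mtb Alr E. coli (ΔaraC ΔtolC ΔentC Δalr ΔdadX, arabinose-inducible Mtb Alr) or the Alr+ wild-type control strain, grown in defined M9-fructose medium without D-alanine in 96-well plates with Prestwick library compounds at 0.1 mM and 1% DMSO. Low Alr induction is 0.1 µM arabinose and high induction is 10 mM arabinose.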

E. coli TESEC Mtb Alr [4] = settings: compound 0.1 mM; remark: listed apart in the source
Procedure: as §3

[5] = arabinose 1000 nM, raw OD600 reference: median of DMSO wells 0.294, cell-free background 0.041
[6] = arabinose 10000 nM, raw OD600 reference: median of DMSO wells 0.264, cell-free background 0.041
[7] = arabinose 100000 nM, raw OD600 reference: median of DMSO wells 0.201, cell-free background 0.041
[8] = arabinose 1000000 nM, raw OD600 reference: median of DMSO wells 0.193, cell-free background 0.041
[9] = arabinose 10000000 nM, raw OD600 reference: median of DMSO wells 0.146, cell-free background 0.041
[10] = arabinose induction (level): High, raw OD600 reference: median of DMSO wells 0.331, cell-free background 0.041
[11] = arabinose induction (level): Low, raw OD600 reference: median of DMSO wells 0.417, cell-free background 0.041
[12] = arabinose induction (level): High, raw OD600 reference: median of DMSO wells […], cell-free background 0.041
[13] = arabinose induction (level): Low, raw OD600 reference: median of DMSO wells 0.227, cell-free background 0.041
[14] = arabinose 100 nM, raw OD600 reference: median of DMSO wells 0.413, cell-free background 0.052
[15] = arabinose 10000000 nM, raw OD600 reference: median of DMSO wells […], cell-free background 0.052

Compound	growth [1]	growth (E. coli TESEC Mtb Alr [2]; [5])	growth (E. coli TESEC Mtb Alr [2]; [6])	growth (E. coli TESEC Mtb Alr [2]; [7])	growth (E. coli TESEC Mtb Alr [2]; [8])	growth (E. coli TESEC Mtb Alr [2]; [9])	growth (E. coli TESEC Mtb Asd; [10])	growth (E. coli TESEC Mtb Asd; [11])	growth (E. coli TESEC Mtb DapB; [12])	growth (E. coli TESEC Mtb DapB; [13])	growth [3]	growth (E. coli TESEC Mtb Alr [4]; [14])	growth (E. coli TESEC Mtb Alr [4]; [15])
CC(C)[C@H](N)C(=O)OCCOCn1cnc2c(=O)nc(N)[nH]c21 [Valacyclovir hydrochloride]	0.243 ± 0.0038	0.302 ± 0.0067	0.2661 ± 0.0012	0.22 ± 0.039	0.195 ± 0.0058	0.144 ± 0.0025	0.258 ± 0.006	0.365 ± 0.054	0.179 ± 0.011	0.186 ± 0.021	0.533 ± 0.17	0.408 ± 0.0084	0.369 ± 0.0047
O=C(CCCCCCC(=O)Nc1ccccc1)NO [Vorinostat]	0.253 ± 0.0073	0.295 ± 0.0062	0.238 ± 0.0041	0.164 ± 0.012	0.153 ± 0.0023	0.124 ± 0.011	0.195 ± 0.028	0.335 ± 0.061	0.174 ± 0.0062	0.204 ± 0.0056	0.495 ± 0.099	0.415 ± 0.01	0.3 ± 0.021
CN(C)CCCN1c2ccccc2CCc2ccccc21 [Imipramine hydrochloride]	0.189 ± 0.019	0.242 ± 0.018	0.285 ± 0.013	0.212 ± 0.014	0.133 ± 0.0058	0.175 ± 0.011	0.164 ± 0.026	0.363 ± 0.063	0.194 ± 0.016	0.243 ± 0.071	0.452 ± 0.015	0.408 ± 0.0092	0.21 ± 0.11
NC(=O)N1c2ccccc2C=Cc2ccccc21 [Carbamazepine]	0.241 ± 0.0068	0.281 ± 0.0037	0.239 ± 0.0011	0.182 ± 0.032	0.173 ± 0.0066	0.142 ± 0.00057	0.36 ± 0.013	0.35 ± 0.059	0.194 ± 0.018	0.237 ± 0.046	0.491 ± 0.0058	0.405 ± 0.0088	0.272 ± 0.12
COc1ncnc(NS(=O)(=O)c2ccc(N)cc2)c1OC [Sulfadoxine]	0.2282 ± 0.0012	0.28 ± 0.0075	0.251 ± 0.0051	0.192 ± 0.021	0.174 ± 0.007	0.14 ± 0.0077	0.306 ± 0.058	0.382 ± 0.062	0.195 ± 0.0074	0.237 ± 0.0097	0.594 ± 0.022	0.4331 ± 0.0033	0.306 ± 0.007
CC(C)C[C@H](NC(=O)[C@@H](O)[C@H](N)Cc1ccccc1)C(=O)O [Ubenimex]	0.24 ± 0.011	0.28 ± 0.0072	0.2345 ± 0.0011	0.215 ± 0.028	0.185 ± 0.006	0.132 ± 0.0031	0.395 ± 0.019	0.382 ± 0.025	0.192 ± 0.017	0.229 ± 0.015	0.528 ± 0.089	0.396 ± 0.011	0.323 ± 0.018
N#Cc1ccc(C(c2ccc(C#N)cc2)n2cncn2)cc1 [Letrozole]	0.2404 ± 0.0017	0.308 ± 0.006	0.253 ± 0.0064	0.243 ± 0.028	0.16 ± 0.0045	0.146 ± 0.0044	0.243 ± 0.06	0.356 ± 0.086	0.213 ± 0.018	0.24 ± 0.032	0.502 ± 0.046	0.394 ± 0.016	0.309 ± 0.016
Clc1ccc(COC(Cn2ccnc2)c2ccc(Cl)cc2Cl)cc1 (stereo not drawn) [Econazole nitrate]	0.0521 ± 0.0032	0.048 ± 0.0022	0.05773 ± 5.8e-05	0.0544 ± 0.0013	0.0574 ± 0.0015	0.0483 ± 0.0014	0.0469 ± 0.00075	0.04693 ± 0.00042	0.04893 ± 0.00047	0.0996 ± 0.064	0.056 ± 0.002	0.059 ± 0.0077	0.0553 ± 0.0037
Clc1cccc(Cl)c1NC1=NCCN1 [Clonidine hydrochloride]	0.245 ± 0.01	0.289 ± 0.0065	0.261 ± 0.0058	0.201 ± 0.023	0.173 ± 0.0049	0.145 ± 0.011	0.377 ± 0.03	0.422 ± 0.016	0.195 ± 0.012	0.26 ± 0.034	0.462 ± 0.014	0.407 ± 0.013	0.375 ± 0.017
COC(=O)C1=C(C)NC(C)=C(C(=O)OCCN(C)Cc2ccccc2)C1c1cccc([N+](=O)[O-])c1 (stereo not drawn) [Nicardipine hydrochloride]	0.0481 ± 0.0012	0.0453 ± 0.0013	0.04637 ± 0.00021	0.049 ± 0.0015	0.045 ± 0.0027	0.0566 ± 0.0042	0.054 ± 0.0024	0.0558 ± 0.0072	0.107 ± 0.079	0.0547 ± 0.0015	0.0588 ± 0.0012	0.3938 ± 0.0022	0.0545 ± 0.0036
CC(=O)O[C@H]1C[C@@H]2CC[C@@H]3[C@H](CC[C@@]4(C)[C@H]3C[C@H]([N+]3(C)CCCCC3)[C@@H]4OC(C)=O)[C@@]2(C)C[C@@H]1N1CCCCC1 [Vecuronium bromide]	0.0818 ± 0.00093	0.0791 ± 0.0015	0.0482 ± 0.00074	0.07643 ± 0.00021	0.0518 ± 0.0023	0.07727 ± 0.00072	0.136 ± 0.0039	0.124 ± 0.0035	0.172 ± 0.019	0.216 ± 0.022	0.23 ± 0.013	0.396 ± 0.0098	0.0791 ± 0.0096
COc1cc(C)c(/C=C/C(C)=C/C=C/C(C)=C/C(=O)O)c(C)c1C [Acitretin]	0.227 ± 0.0077	0.276 ± 0.0084	0.127 ± 0.0023	0.228 ± 0.03	0.06247 ± 0.00031	0.162 ± 0.0072	0.137 ± 0.015	0.145 ± 0.0072	0.153 ± 0.0019	0.1772 ± 0.00061	0.34 ± 0.0082	0.369 ± 0.0094	0.199 ± 0.02
CN1CCc2cccc3c2[C@H]1Cc1ccc(O)c(O)c1-3 [R(-) Apomorphine hydrochloride hemihydrate]	0.0618 ± 0.002	0.292 ± 0.0093	0.254 ± 0.0078	0.181 ± 0.019	0.0652 ± 0.0022	0.14 ± 0.0033	0.152 ± 0.027	0.147 ± 0.066	0.16 ± 0.0062	0.174 ± 0.021	0.467 ± 0.025	0.407 ± 0.0077	0.199 ± 0.11
CC1=C(/C=C/C(C)=C/C=C/C(C)=C/C(=O)O)C(C)(C)CCC1 [Retinoic acid]	0.281 ± 0.008	0.309 ± 0.012	0.262 ± 0.006	0.246 ± 0.0066	0.149 ± 0.006	0.162 ± 0.015	0.355 ± 0.11	0.41 ± 0.0091	0.186 ± 0.0028	0.2256 ± 0.00047	0.476 ± 0.045	0.45 ± 0.0056	0.301 ± 0.013
CCCC1C(=O)N2C(N(C)C)=Nc3ccc(C)cc3N2C1=O (stereo not drawn) [Azapropazone]	0.226 ± 0.0057	0.287 ± 0.0066	0.2549 ± 0.002	0.178 ± 0.011	0.158 ± 0.0037	0.134 ± 0.0021	0.195 ± 0.031	0.323 ± 0.064	0.185 ± 0.015	0.206 ± 0.025	0.483 ± 0.02	0.399 ± 0.013	0.301 ± 0.0094
Nc1ncnc2c1ncn2C1OC(COP(=O)(O)O)C(O)C1O (stereo not drawn) [Adenosine 5'-monophosphate monohydrate]	0.26 ± 0.015	0.32 ± 0.013	0.2658 ± 0.0011	0.237 ± 0.021	0.175 ± 0.0094	0.15 ± 0.0046	0.276 ± 0.078	0.336 ± 0.058	0.214 ± 0.0055	0.25 ± 0.071	0.569 ± 0.09	0.374 ± 0.033	0.363 ± 0.013
